Hit rate of the full screen: of about 360,000 compounds, about 7,500 (2.1%) were called active. Inconclusive results (about 8%) are left out. Only a selection was taken, and actives are over-represented in it overall. Unmarked numbers belong to inactive results. Calls come from the whole dose curve; as a rule, active = well fitted cell-killing curve with a large enough effect; inconclusive = small, poorly fitted or top-dose-only effect, or effect the other way, or another doubt; inactive = no such curve, though single readings can be large or run the other way.
assay: qHTS for induction of synthetic lethality in tumor cells producing 2HG: qHTS for the HT-1080-IDH1KD cell line; details: HT-1080 IDH1 knockdown viability, ATP luminescence, 48 h; series mostly up to 46.1 µM; activity, negative = toxicity: at the top concentration;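 for activity, negative = toxicity: 0% = DMSO wells and -100% = cell-free medium wells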
Method in brief: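 CellTiter-Glo luminescence after 48 h compound exposure at 37 degrees C of IDH1-knockdown HT-1080 cells in 5% FBS RPMI. %Activity scaled between DMSO wells and cell-free media wells, with curves fitted and assigned curve classes.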
Potency is the fitted concentration of half-maximal effect.

| SMILES | activity, negative = toxicity | Potency |
| --- | --- | --- |
| CC(C)(C)C(=O)Cn1c(NCCO)nc2ccccc21 | 2.2% |  |
| Cc1ccc(C)c(S(=O)(=O)N2CCN(c3ncnc4sccc34)CC2)c1 |  | 4.61 µM (active) |
| Cc1cccc(C)c1NC(=O)C(c1cccc(F)c1)N1CCN(C)CC1 (stereo unspecified) | 0.538% |  |
| Cc1ccc(SCC(=O)N2CCN(c3ccc(F)cc3)CC2)cc1 | 17.4% |  |
| CN(C)CCCOc1ccc(-c2ccc3nccn3c2)cn1 | 2.09% |  |
| CCCOc1ccccc1C1CC(=O)Nc2cc3c(cc21)OCO3 (stereo unspecified) |  | 1.84 µM (active) |
| CCCCCc1c(-c2cccc(Br)c2)ncn1CCc1ccccc1OC |  | 18.4 µM (active) |
| O=C(Nc1cc(Br)ccc1F)c1nc[nH]c1C(=O)NCc1ccccc1 | 0.69% |  |
| Nc1nc(SCC(=O)NCCN2CCOCC2)nc2sc3c(c12)CCC3 | -0.575% |  |
| COc1ccc(NC(=O)CNC(=O)Cc2ccccc2)cc1OC | -11.2% |  |
| COc1ccc(S(=O)(=O)N2CCC(C(=O)NCCC(=O)NCCc3cccc(F)c3)CC2)cc1 | 3.72% |  |
| COc1cccc(CNc2nc(NCc3ccccc3OC)nc3ccsc23)c1 |  | 23.1 µM (active) |
| COc1cccc(-c2cc3nc(NCCOc4ccccc4Cl)n(C)c(=O)c3s2)c1 | 10.4% |  |
| Brc1ccc2ncnc(NCc3cccnc3)c2c1 | -15.5% |  |
| O=C(NC(Cc1c[nH]c2ccccc12)C(=O)N/N=C/c1ccc(Br)cc1)c1cccs1 (stereo unspecified) |  | 32.6 µM (active) |
| Cc1nn(C)c(C)c1NS(=O)(=O)c1ccc(OC(F)(F)F)cc1 | -4.46% |  |
| COc1ccc(S(=O)(=O)N2CCCCC2c2cc(C(=O)NCc3ccc(F)cc3)no2)cc1 (stereo unspecified) | -12.8% |  |
| O=C1C(Sc2cccc(F)c2)=C[C@@]2(O)CC[C@@H](O)[C@]1(Sc1cccc(F)c1)[C@H]2O | -28.1% |  |
| O=C(Nc1cccc(Cl)c1)c1cc([N+](=O)[O-])ccc1N1CCN(CCO)CC1 | -0.581% |  |
| COc1cccc(C(O)c2ncc(-c3ccc4ccccc4c3)[nH]2)c1 (stereo unspecified) | 0.29% |  |
| COc1ccccc1CCNS(=O)(=O)c1cn(C)nc1C | -0.537% |  |
| CN(C)C1CN(Cc2cn(Cc3ccccc3)nn2)S(=O)(=O)C1 (stereo unspecified) | 8.37% |  |
| CCc1noc(C)c1C(=O)NNC(=O)c1ccc(F)cc1 | -1.3% |  |
| CCOC(=O)[C@]12CCCC=C1N(CCC1=CCCCC1)C(=O)[C@H](CC(=O)NCCCOC)C2 | -13.6% |  |
| COc1cc(CN2CCC(n3nccc3NC(=O)CCCc3ccccc3)CC2)ccc1O | -11.8% |  |
| COC(=O)[C@]12CCCCC=C1N(Cc1ccc3c(c1)OCO3)C(=O)[C@H](CC(=O)NCc1cccs1)C2 | -12.8% |  |

| SMILES | activity, negative = toxicity | Potency |
| --- | --- | --- |
| CCC(=O)N1CCC(C)(C(=O)Nc2cc(OC)c(OC)c(OC)c2)C1 (stereo unspecified) | 26.5% |  |
| COc1ccccc1Cc1c(-c2ccc(Cl)cc2)nc2ccc(Cl)cn12 | -22.2% |  |
| CCOC(=O)c1ccccc1OC(=O)Oc1ccccc1C(=O)OCC | -13.5% |  |
| COC(=O)c1ccc(NC(=O)Nc2ccc(C)cc2)cc1 | 4.54% |  |
| CCCc1nc2ccccc2n1C(C)C(=O)NC(C)(C)C (stereo unspecified) | 3.92% |  |
| CC(=O)Nc1cnc(-c2ccc(O)cc2C)cn1 | -2.01% |  |
| O=C1NC[C@H](CCCCN2C[C@H](Cc3ccc(O)cc3)N(CC3CCCCC3)C(=O)C2=O)N(CCc2ccccc2)C1=O | 8.08% |  |
| O=C(N/N=C/c1ccccc1O)/C(=C/c1ccccc1)CCO |  | 3.26 µM (active) |
| Cc1nc(N2CCN(c3ccccn3)CC2)c2c(C)c(C(=O)Nc3ccc(F)cc3)sc2n1 | 1.24% |  |
| COc1ccc(NC(=O)C2(C)Cc3c(-c4cccc(NC(C)=O)c4)ccnc3O2)cc1OC (stereo unspecified) |  | 14.6 µM (active) |
| COC(=O)Nc1nc2ccc(Sc3ccccc3)cc2[nH]1 |  | 0.82 µM (active) |
| Cc1cc2nnc(SCC(=O)N3CCN(c4ccccc4)CC3)n2c(N)n1 | 21.7% |  |
| O=C(NCc1ccccc1)C(c1ccc(F)cc1)N1CCN(C(=O)C2CCCO2)CC1 (stereo unspecified) | 21.4% |  |
| CCN(CC)C(=O)C1=C(C)N(Cc2ccc(OC)cc2)C(=O)C(CC(=O)NCCCCc2ccccc2)C1 (stereo unspecified) | -0.484% |  |
| CCOC(=O)C1(C)CCCN(C(=O)c2ccc(N(C)C)cc2)C1 (stereo unspecified) | 8.71% |  |
| Cc1cc(C)n(-c2ccc(C(=O)O)cc2[N+](=O)[O-])n1 | -0.0463% |  |
| CCC(CO)Oc1cc(NCc2ccccc2)c2ncn(C3CCCC3)c2c1 (stereo unspecified) | -20.2% |  |
| COc1cccc(C(NC(C)=O)c2nc(-c3cnc4ccccc4c3)cs2)c1 (stereo unspecified) | 3.84% |  |
| CC1(C)CCc2cc(S(=O)(=O)N3CCN(c4nc(-c5cccs5)nc5ccccc45)CC3)ccc2O1 | 5.15% |  |
| COc1cc2nnn(-c3ccncc3)c2cc1OC | 9.52% |  |
| NC(CSC(c1ccccc1)(c1ccccc1)c1ccc(-c2ccccc2)cc1)C(=O)O (stereo unspecified) | 12.7% |  |
| O=C(NCCc1cccc(F)c1)C1CC(O)CN1C(=O)Nc1ccccc1 (stereo unspecified) | 4.64% |  |
| COc1ccc2c(c1)C(C)=CC(C)(C)N2C(=O)Nc1ccccc1 | 6.01% |  |
| CS(=O)(=O)c1cccc(-c2ccc3nncn3c2)c1 | 14.8% |  |
| Cc1ccc(OS(=O)Nc2cccc3nccnc23)cc1 (stereo unspecified) |  | 11.2 µM (active) |
